A short description of experiment [1]: qHTS assay to identify small molecule antagonists of the androgen receptor (AR) signaling pathway using the MDA cell line in the presence of 0.5 nM R1881 - cell viability counter screen (AID 1259242). Note: nearly all actives have a fitted effect of over 45% in size. The essentials:
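Live-cell protease fluorescence, CellTiter-Fluor, 30 min at 37C. Cells: MDA-kb2, 3,000/well, preincubated 5 hr. Compounds plus 0.5 nM R1881 final, 16 hr, 37C, 0% CO2.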

Experiment [2] is described as follows: qHTS assay to identify small molecule HDAC inhibitors (AID 1259364).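 Note: wild-type HCT-116 cells with endogenous class I/II HDAC activity; top concentration of the series differs between compounds; nearly all actives have a fitted effect of over 45% in size.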 Put shortly: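 HCT-116 (wild type), 1,500 cells/well, overnight; compound 2 hr 37C 5% CO2; HDAC-Glo I/II reagent 30 min RT; luminescence readout.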
Experiment [3] is described as follows: qHTS assay to identify small molecule agonists of the sonic hedgehog signaling (Shh) pathway - cell viability counter screen (AID 1259366). Note: nearly all actives have a fitted effect of over 50% in size. Note: potency is the fitted concentration of half-maximal effect. The essentials:
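Cytotoxicity counter screen run in the same wells as the Shh reporter assay. NIH/3T3 cells carrying a Gli1 response element–driven luciferase were treated with DMSO-dissolved compounds for 24hr, and live-cell protease activity was measured with CellTiter-Fluor.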
A general note: In qHTS, concentration-response curves come from the screen itself.

Experiment [4] can be described thus: qHTS assay to identify small molecule antagonists of the sonic hedgehog signaling (Shh) pathway - cell viability counter screen (AID 1259367). Note: nearly all actives have a fitted effect of over 55% in size. Note: potency is the fitted concentration of half-maximal effect. Put shortly: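 Conditioned medium drove Shh signaling in 3T3 Gli1-Luc cells exposed to compounds at 37C and 5% CO2. Viability was determined from CellTiter-Fluor fluorescence, with reagent incubated 1 hr after 23 hr of treatment.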

A short description of experiment [5]: qHTS assay to identify small molecule agonists of the sonic hedgehog signaling (Shh) pathway (AID 1259368; calls by dose curve;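 note: NIH/3T3-derived 3T3Gli1-Luc cells carrying a stable Gli1-driven firefly luciferase reporter; series mostly up to about 92 µM; nearly all actives have a fitted effect of over 15% in size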). The essentials:
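Read-out: firefly luciferase luminescence from a Gli1 response element reporter stably integrated in NIH/3T3-derived 3T3Gli1-Luc cells, measured 30 min at room temperature after reagent addition. Compound exposure lasted 24 hr at 37 C, 5% CO2.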

Experiment [6] can be described thus: qHTS assay to identify small molecule antagonists of the sonic hedgehog signaling (Shh) pathway (AID 1259369; calls by dose curve; note: nearly all actives have a fitted effect of over 45% in size; note: potency is the fitted concentration of half-maximal effect). Put shortly:
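Luminescence readout: firefly Luc under Gli1 response element in 3T3Gli1-Luc cells (NIH/3T3 clone). Antagonist mode, stimulation by conditioned medium; compound exposure 24hr at 37 C, 5% CO2.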

For experiment [7], the target named is Estrogen receptor beta (Homo sapiens) (UniProt Q92731). The experiment is described as follows: qHTS assay to identify small molecule agonists of the estrogen receptor beta (ER-beta) signaling pathway (AID 1259377; active = well fitted activation curve with a large enough effect in the signal ratio in the repeat runs, not every such curve was filed as active; the % refers to the signal ratio). The essentials:
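HEK293T ER-beta-UAS-bla; 2% charcoal-stripped FBS; cells pre-incubated 6 hr, compound 16 hr, 37C/5% CO2; LiveBLAzer B/G FRET substrate 2 h RT; fluorescence intensity read.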

The target is the same in experiment [8]. The experiment is described as follows: qHTS assay to identify small molecule antagonists of the estrogen receptor beta (ER-beta) signaling pathway (AID 1259378; active = well fitted inhibition curve with a large enough effect in the signal ratio in the repeat runs, not every such curve was filed as active; the % refers to the signal ratio). The essentials: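 ER-beta-UAS-bla HEK293T (GripTite) cells in 2% charcoal-stripped FBS medium were preincubated 6 hr at 37C, dosed with compound, then stimulated with 1 nM E2 (final) for 16 hr; beta-lactamase reporter read by B/G FRET fluorescence after 2 hr substrate loading.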

Experiment [9] can be described thus: qHTS assay to identify small molecule agonists of the androgen receptor (AR) signaling pathway in the presence of an antagonist - cell viability counter screen (AID 1259379). Note: nearly all actives have a fitted effect of over 25% in size. Note: potency is the fitted concentration of half-maximal effect. Put shortly: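 Viability counter screen: CellTiter-Fluor fluorescence, measured in the same wells as the luciferase read-out. MDA-kb2 cells, 3,000/well, with nilutamide at 3.0uM final and compounds at 15 concentrations, 16 hr at 37C, 0% CO2.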

The nature of experiment [10]: qHTS assay to identify small molecule agonists of the estrogen receptor beta (ER-beta) signaling pathway - cell viability counter screen (AID 1259380). Note: nearly all actives have a fitted effect of over 30% in size. The essentials:
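Luminescence read-out (CellTiter-Glo, 30 min, room temp) taken in the same wells as the beta-lactamase reporter assay; ER-beta-UAS-bla HEK293T cells exposed to DMSO-dissolved compounds for 16 hr at 37C in 2% charcoal-stripped FBS medium.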

Experiment [11] in a line: qHTS assay to identify small molecule HDAC inhibitors - cell viability counter screen (AID 1259365). Note: series mostly up to about 92 µM; nearly all actives have a fitted effect of over 50% in size. Put shortly:
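Luminescence from CellTiter-Glo, developed 30min at room temperature, reports viability of wild-type HCT-116 cells treated 2hr with compounds at 37 C and 5% CO2 after overnight plating.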

For experiment [12], the target named is Estrogen receptor (Homo sapiens) (UniProt P03372). The experiment is described as follows: qHTS assay to identify small molecule agonists of the estrogen receptor alpha (ER-alpha) signaling pathway in the presence of an antagonist (AID 1259383; calls by dose curve; note: top concentration of the series differs between compounds; nearly all actives have a fitted effect of over 15% in size). The essentials:
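Luciferase luminescence (ONE-Glo, 30min at room temperature) measured in VM7Luc4E2 cells after 22hr compound exposure at 15 concentrations, with 10.0nM ICI-182,780 final present; cells express endogenous ER-alpha and carry four EREs upstream of luciferase.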

Experiment [13] is described as follows: qHTS assay to identify small molecule agonists or antagonists of the thyroid stimulating hormone receptor (TSHR) signaling pathway - wild type cell line counter screen (AID 1259384; calls by dose curve). The essentials:
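Wild-type HEK293 cells were plated 18 h at 37 C/5% CO2, pin-dosed with compound plus Ro20-1724 medium, held 30 min at room temperature, then given cAMP-d2 and anti-cAMP-cryptate; fluorescence was read after 1 h. Fifteen concentrations, triplicate.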

Experiment [14] concerns the target Thyrotropin receptor (Homo sapiens) (UniProt P16473). The experiment is described as follows: qHTS assay to identify small molecule antagonists of the thyroid stimulating hormone receptor (TSHR) signaling pathway (AID 1259385; calls by dose curve; note: nearly all actives have a fitted effect of over 20% in size). The essentials: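 TSHR-HEK293 cells were plated and held 18 h at 37C/5% CO2, then given compound plus Ro20-1724 and stimulated with TSH at 1.5 ng/mL final. After 30 min at room temperature, cAMP was detected with cAMP-d2/anti-cAMP-cryptate (1 h) by fluorescence.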

For experiment [15], the target named is Estrogen receptor (Homo sapiens) (UniProt P03372). As to the kind of experiment: qHTS assay to identify small molecule antagonists of the estrogen receptor alpha (ER-alpha) signaling pathway using the BG1 cell line in the presence of 0.1 nM 17-beta-estradiol (AID 1259244). Note: nearly all actives have a fitted effect of over 50% in size. Note: potency is the fitted concentration of half-maximal effect. Put shortly: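 Luminescence after ONE-Glo (30 min, room temperature) measured ERE-luciferase activity in VM7Luc4E2 cells treated 22 h with compound and 0.1 nM final 17beta-estradiol as stimulator.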
Estrogen receptor (Homo sapiens), sequence (P03372 whole entry, looked up): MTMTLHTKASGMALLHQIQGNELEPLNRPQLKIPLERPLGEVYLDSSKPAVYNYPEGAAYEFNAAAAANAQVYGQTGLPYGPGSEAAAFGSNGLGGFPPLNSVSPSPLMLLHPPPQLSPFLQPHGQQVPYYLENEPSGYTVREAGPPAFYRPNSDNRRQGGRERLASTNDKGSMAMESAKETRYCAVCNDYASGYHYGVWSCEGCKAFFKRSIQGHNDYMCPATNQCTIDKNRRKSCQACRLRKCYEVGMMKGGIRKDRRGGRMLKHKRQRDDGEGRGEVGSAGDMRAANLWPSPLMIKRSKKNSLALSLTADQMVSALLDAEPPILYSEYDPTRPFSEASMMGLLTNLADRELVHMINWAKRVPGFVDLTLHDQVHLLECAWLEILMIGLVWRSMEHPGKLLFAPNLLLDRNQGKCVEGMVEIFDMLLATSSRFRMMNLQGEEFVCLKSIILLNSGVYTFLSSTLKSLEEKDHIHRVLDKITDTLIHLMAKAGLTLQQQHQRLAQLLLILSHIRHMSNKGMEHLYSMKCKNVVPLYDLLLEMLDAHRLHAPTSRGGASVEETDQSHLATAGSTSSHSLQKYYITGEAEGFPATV

Experiment [16] is described as follows: qHTS assay to identify small molecule antagonists of the estrogen receptor beta (ER-beta) signaling pathway - cell viability counter screen (AID 1259382). Note: series mostly up to about 92 µM; nearly all actives have a fitted effect of over 55% in size. Put shortly:
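Luminescent ATP read-out (CellTiter-Glo, 30 min, RT) taken in the same wells as the bla reporter assay. HEK293T ER-beta-UAS-bla cells in 2% charcoal-stripped FBS were exposed to compounds with 1nM E2 for 16 hr at 37C.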

Experiment [17] is described as follows: qHTS assay to identify small molecule phospholipidosis (PLD) inducers (AID 1259344; active = well fitted curve in the direction sought with a large enough effect; an effect the other way counts as inactive or inconclusive). The essentials:
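After 4 h attachment on collagen I, HepG2 cells were dosed with compound alongside LipidTOX Red, kept 24 h at 37 C, fixed, and imaged for lamellar phospholipid pits.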

Several values for one entry are separate records, joined by “and”; a condition that tells them apart may be missing. Equal values may be shown once. Results filed as inconclusive are left out. Activity calls are given as the source filed them. Unless noted, calls come from the whole dose curve; as a rule, active = well fitted curve in the direction sought with a large enough effect in the repeat runs; inconclusive = weak or mixed curves; inactive = no such curve, though single readings can be large; an effect the other way counts as inactive or inconclusive.

Thyrotropin receptor (Homo sapiens), sequence (P16473 whole entry, looked up): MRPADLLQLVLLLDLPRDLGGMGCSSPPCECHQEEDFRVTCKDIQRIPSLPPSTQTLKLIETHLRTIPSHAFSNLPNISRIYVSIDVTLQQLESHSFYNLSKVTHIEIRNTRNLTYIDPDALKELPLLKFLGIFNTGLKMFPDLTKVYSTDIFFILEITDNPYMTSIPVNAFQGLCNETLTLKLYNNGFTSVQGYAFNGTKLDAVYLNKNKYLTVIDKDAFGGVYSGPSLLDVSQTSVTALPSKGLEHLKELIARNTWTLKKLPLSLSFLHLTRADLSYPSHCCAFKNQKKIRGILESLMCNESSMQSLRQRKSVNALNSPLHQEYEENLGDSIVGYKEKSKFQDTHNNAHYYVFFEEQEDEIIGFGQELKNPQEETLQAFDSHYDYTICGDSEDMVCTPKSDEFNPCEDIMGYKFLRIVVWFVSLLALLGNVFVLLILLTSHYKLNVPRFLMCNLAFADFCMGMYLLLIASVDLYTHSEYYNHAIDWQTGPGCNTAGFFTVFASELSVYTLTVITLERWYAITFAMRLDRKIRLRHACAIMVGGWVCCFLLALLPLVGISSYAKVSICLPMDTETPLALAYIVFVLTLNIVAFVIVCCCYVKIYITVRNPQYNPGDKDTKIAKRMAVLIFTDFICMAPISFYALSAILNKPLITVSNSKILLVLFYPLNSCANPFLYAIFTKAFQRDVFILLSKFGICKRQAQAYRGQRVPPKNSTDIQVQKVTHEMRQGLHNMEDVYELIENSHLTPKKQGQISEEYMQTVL
Estrogen receptor beta (Homo sapiens), sequence (Q92731 whole entry, looked up): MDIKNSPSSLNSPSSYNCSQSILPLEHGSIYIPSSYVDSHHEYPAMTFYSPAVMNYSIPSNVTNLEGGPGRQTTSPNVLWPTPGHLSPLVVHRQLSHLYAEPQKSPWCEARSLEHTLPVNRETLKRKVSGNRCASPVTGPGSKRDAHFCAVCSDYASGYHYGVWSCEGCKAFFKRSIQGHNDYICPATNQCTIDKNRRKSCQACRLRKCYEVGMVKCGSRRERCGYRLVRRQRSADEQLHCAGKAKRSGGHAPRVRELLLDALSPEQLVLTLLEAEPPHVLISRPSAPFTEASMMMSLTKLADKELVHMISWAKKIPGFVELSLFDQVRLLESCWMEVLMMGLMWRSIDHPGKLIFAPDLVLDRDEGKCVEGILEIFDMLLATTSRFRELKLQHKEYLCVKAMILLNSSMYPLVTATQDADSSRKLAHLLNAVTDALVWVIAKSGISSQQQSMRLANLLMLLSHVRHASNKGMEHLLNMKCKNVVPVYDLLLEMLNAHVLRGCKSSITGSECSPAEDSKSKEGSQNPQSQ

Take `O=C(O)c1cc(Cl)ccc1Cl`: the Potency entry in [1], in experiment [2], in experiment [3], in experiment [4], in experiment [5] and in experiment [6] was “inactive” throughout. Further, the Potency result in experiment [7], in experiment [8], in experiment [9] and in [10] was “inactive” in each case.
As to `Nc1cccc2ccccc12`, the Potency entry in experiment [2], in experiment [11], in [3], in [4], in [5] and in [9] was “inactive” in each case. For the same molecule, the Potency result in experiment [10], in experiment [12] and in experiment [14] was “inactive” throughout. In addition, the call in [13] was inactive.
On to `C=CCc1ccccc1O`, for which the Potency result in experiment [1], in experiment [15], in experiment [2], in experiment [11], in experiment [3] and in experiment [4] was “inactive” each time. Moreover, the Potency result in [5], in experiment [6], in experiment [7], in [8], in experiment [9] and in experiment [10] was “inactive” each time. Moreover, the Potency result in experiment [16] and in [12] was “inactive” each time.
`CC(C)OC(=O)Cc1ccccc1`: the Potency result in experiment [1], in [15], in [2], in experiment [11], in experiment [3] and in [4] was “inactive” each time. Also, the Potency result in experiment [5], in experiment [6], in experiment [9], in experiment [10], in experiment [16] and in experiment [12] was “inactive” throughout. In addition, the Potency result in experiment [14] was “inactive”. Also, the outcome in experiment [13] was inactive.
In the case of `CCOP(=S)(OCC)Oc1ccc(S(C)=O)cc1` (stereo unspecified), the Potency entry in experiment [15], in [2], in experiment [11], in experiment [3], in [4] and in [5] was “inactive” throughout. The Potency result in [6], in [7], in [8], in experiment [9], in experiment [10] and in [16] was “inactive” each time. In addition, the Potency entry in experiment [12] and in experiment [14] was “inactive” in each case. Further, in [13], the outcome was inactive.
On to `O=C1c2ccccc2C(=O)N1SC(Cl)(Cl)Cl`, for which the Potency in experiment [15] is 15.1 µM (active) and 21.7 µM (active); in [3], 12 µM (active) and 9.69 µM (active); in experiment [4], 9.55 µM (active) and 17.2 µM (active); in [6] it was 1.07 µM (active) and 1.93 µM (active); in experiment [9] it was 26.9 µM (active) and 27.3 µM (active). The Potency entry in experiment [2], in experiment [11], in [5], in experiment [16], in experiment [12] and in [14] was “inactive” in each case. Moreover, the molecule was classed as inactive in [13].
`O=C(O)C(O)C(O)C(=O)O` (stereo unspecified): the Potency result in experiment [1], in experiment [15], in experiment [2], in experiment [11], in experiment [3] and in experiment [4] was “inactive” throughout. Besides, the Potency entry in experiment [5], in experiment [6], in experiment [9], in experiment [10], in experiment [16] and in experiment [12] was “inactive” each time.
As for `CCCCCCCCP(=O)(O)O`, the Potency result in experiment [1], in [2], in experiment [11], in experiment [3], in [4] and in experiment [6] was “inactive” in each case. In addition, the Potency entry in experiment [8], in [9], in experiment [10], in experiment [16] and in [14] was “inactive” throughout. The result in [13] was inactive.
On to `O=C(O)c1cc(I)cc(I)c1I`, for which the Potency entry in experiment [15], in [2], in [11], in [3], in [4] and in [5] was “inactive” in each case. In addition, the Potency result in experiment [6], in experiment [9], in experiment [10], in experiment [16], in [12] and in experiment [14] was “inactive” throughout. Besides, the result in experiment [13] was inactive.
Turning to `CC(C)C1(C)N=C(c2ncccc2C(=O)O)NC1=O` (stereo unspecified), the Potency result in experiment [15], in experiment [2], in experiment [11], in [3], in experiment [4] and in [5] was “inactive” throughout. Moreover, the Potency entry in experiment [6], in [9], in experiment [10], in experiment [12] and in experiment [14] was “inactive” in each case. For the same molecule, the result in experiment [13] was inactive.
On to `CCCN(CCC)C(=O)Cc1c(-c2ccc(Cl)cc2)nc2ccc(Cl)cn12`, for which the Potency result in [1], in experiment [15], in experiment [2], in experiment [11], in experiment [5] and in experiment [6] was “inactive” throughout. In addition, the Potency result in [7], in experiment [8], in experiment [9], in experiment [12] and in experiment [14] was “inactive” each time. Moreover, the molecule was classed as inactive in experiment [17] and in experiment [13].
As for `CCCC[P+](CC)(CCCC)CCCC` (tested in a mixture with another compound), the Potency entry in [1], in [2], in [4], in experiment [5], in [6] and in experiment [10] was “inactive” in each case. In addition, the Potency entry in [16] and in experiment [14] was “inactive” throughout. In addition, the molecule was called inactive in experiment [13].
